# Reference: PubChem BioAssay (NCATS)
# Where “and” joins values, the source holds several entries; their conditions need not be identical. Identical values can stand only once. Inconclusive results are not listed. Calls of active or inactive are those of the source. Calls come from the whole dose curve; as a rule, active = well fitted curve in the direction sought with a large enough effect; inconclusive = small, poorly fitted or top-dose-only effect, or another doubt; inactive = no such curve, though single readings can be large; an effect the other way counts as inactive or inconclusive.
# Columns and labels:
# [1] = molecular target: Cellular tumor antigen p53 (Homo sapiens) (UniProt P04637); test: Primary qHTS for small molecule compounds that upregulate eGFP-tagged delta133p53alpha (in N-terminal) cells. (AID 2060322); conditions: NCI-H358 eGFP-delta133p53alpha fluorescence, 24 h; activation: hits give high values; note: nearly all actives have a fitted effect of over 75% in size; note: potency is the fitted concentration of half-maximal effect;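 for activation: 0% = DMSO vehicle and 100% = reference activator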
# Chain of Cellular tumor antigen p53 (Homo sapiens) (P04637 whole entry, looked up): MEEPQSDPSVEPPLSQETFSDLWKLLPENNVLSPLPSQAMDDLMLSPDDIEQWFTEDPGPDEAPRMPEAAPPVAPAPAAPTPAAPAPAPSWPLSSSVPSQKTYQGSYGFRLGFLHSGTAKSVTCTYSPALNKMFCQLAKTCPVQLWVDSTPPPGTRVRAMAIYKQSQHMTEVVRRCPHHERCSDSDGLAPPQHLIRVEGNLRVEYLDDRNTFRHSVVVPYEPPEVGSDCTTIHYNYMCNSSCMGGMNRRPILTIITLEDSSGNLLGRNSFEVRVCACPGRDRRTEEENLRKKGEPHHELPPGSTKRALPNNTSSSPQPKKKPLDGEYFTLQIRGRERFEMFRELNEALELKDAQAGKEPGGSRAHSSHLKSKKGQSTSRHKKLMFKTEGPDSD
# Method in brief: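 NCI-H358 cells pre-induced 24 h with 10 ng/ml doxycycline to express N-terminal eGFP-delta133p53alpha, then dosed 24 h at 37C without doxycycline; fixed, Hoechst-stained, GFP intensity by laser scanning cytometry, normalized to DMSO (0%) and 57.5 uM 5-azacytidine (100%).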
# [2] = molecular target: Aldehyde dehydrogenase, mitochondrial (Homo sapiens) (UniProt P05091); test: qHTS for Inhibitors of the Aldehyde Dehydrogenase Family (ALDH2) Primary screen (AID 2061308); conditions: ALDH2 enzyme inhibition qHTS, 1536-well; series mostly up to 56 µM;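 note: plate controls were vehicle for no effect and reference inhibitor for full effect; nearly all actives have a fitted effect of over 55% in size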
# [3] = molecular target: Retinaldehyde dehydrogenase 3 (Homo sapiens) (UniProt P47895); test: qHTS for Inhibitors of the Aldehyde Dehydrogenase Family (ALDH1A3) Primary screen (AID 2061315); conditions: ALDH inhibition qHTS; series mostly up to 56 µM;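 note: plate controls were DMSO vehicle for no effect and reference inhibitor for full effect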
# [4] = BET inhibitor-based combinations targeting novel dependencies in MECOM-rearranged (r) AML: SET-2 cell line (AID 2202231); conditions: SET-2 AML cells viability, CellTiter-Glo luminescence, 48 h; viability: hits give low values, concentration not given here;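 note: plate controls were DMSO treated cells for no effect and wells without cells for full effect; nearly all actives have a fitted effect of over 35% in size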
# Method in brief: (§1)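 Cells were plated at 500 per well and exposed to an 11-point dose series of each drug for 48 hr. Viability was measured by CellTiter-Glo luminescence, normalized to DMSO and empty-well controls, and summarized as AUC and per-cell-line Z-AUC.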
# [5] = BET inhibitor-based combinations targeting novel dependencies in MECOM-rearranged (r) AML: UCSD-AML1 cell line (AID 2202235); conditions: UCSD-AML1 AML cells viability, CellTiter-Glo, 48 h; series mostly up to 46 µM; note: nearly all actives have a fitted effect of over 40% in size; note: potency is the fitted concentration of half-maximal effect
# Method in brief: (§2)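 Activity is given as area under the curve and as Z-AUC, mean-centred within each cell line. It comes from 11-point dose curves normalized to DMSO and empty wells. CellTiter-Glo luminescence was read after 48 hr drug exposure of 500 cells/well.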
# [6] = BET inhibitor-based combinations targeting novel dependencies in MECOM-rearranged (r) AML: AML-194 cell line (AID 2202237; note: nearly all actives have a fitted effect of over 40% in size; note: potency is the fitted concentration of half-maximal effect); conditions: AML-194 (MECOM-r AML) viability, CellTiter-Glo, 48 h; series mostly up to 46 µM
# Method in brief: as §1
# [7] = BET inhibitor-based combinations targeting novel dependencies in MECOM-rearranged (r) AML: AML-191 cell line (AID 2202236; note: nearly all actives have a fitted effect of over 35% in size; note: potency is the fitted concentration of half-maximal effect); conditions: AML-191 viability, CellTiter-Glo luminescence, 48 h; series mostly up to 46 µM
# Method in brief: as §1
# [8] = BET inhibitor-based combinations targeting novel dependencies in MECOM-rearranged (r) AML: OCI-AML3 cell line (AID 2202232); conditions: CellTiter-Glo luminescence, 48 h; Potency: OCI-AML3 viability; series mostly up to 46 µM; note: nearly all actives have a fitted effect of over 35% in size; note: potency is the fitted concentration of half-maximal effect
# Method in brief: as §1
# [9] = BET inhibitor-based combinations targeting novel dependencies in MECOM-rearranged (r) AML: MV-4-11 cell line (AID 2202233); conditions: MV-4-11 AML viability, CellTiter-Glo luminescence, 48 h; series mostly up to 46 µM; note: nearly all actives have a fitted effect of over 45% in size; note: potency is the fitted concentration of half-maximal effect
# Method in brief: as §2
# [10] = BET inhibitor-based combinations targeting novel dependencies in MECOM-rearranged (r) AML: HNT-34 cell line (AID 2202234); conditions: HNT-34 AML viability, CellTiter-Glo luminescence, 48 h; series mostly up to 46 µM; note: nearly all actives have a fitted effect of over 35% in size; note: potency is the fitted concentration of half-maximal effect
# Method in brief: as §2
Compound,activation [1],Potency [2],Potency [3],viability [4],Potency [5],Potency [6],Potency [7],Potency [8],Potency [9],Potency [10],Potency [1],"activity change, negative = inhibition [2]","activity change, negative = inhibition [3]"
C[C@H](c1ccc(F)cc1CCCC(=O)O)N(c1cc(F)ccc1F)S(=O)(=O)c1ccc(Cl)cc1,-2.61% (inactive) and 2.68% (inactive),inactive,inactive,113% (inactive),inactive,inactive,–,–,–,–,–,–,–
Cc1c(NC(=O)c2cc(C(N)=O)nc3cc(F)ccc23)c(C(F)(F)F)nn1Cc1ccc(C#N)cc1,14.3% (inactive),inactive,inactive,101% (inactive),inactive,–,–,–,–,–,–,–,–
COc1ccc2c(c1)CC[C@@H](CN(C)CC(=O)O)[C@H]2c1ccccc1,-11.9% (inactive),inactive,inactive,116% (inactive),inactive,inactive,inactive,–,–,–,–,–,–
O=C(CC12CC3CC(CC(C3)C1)C2)Nc1cccc2nc(NCCNCCO)ccc12,11.8% (inactive) and 6.68% (inactive),inactive,inactive,114% (inactive),–,–,inactive,–,–,–,–,–,–
COc1nc(-c2ccc3c(c2)OCO3)n(-c2ccc(NC(=O)CSc3ccccc3)cc2)n1,2.57% (inactive) and -11.7% (inactive),inactive,inactive,97.5% (inactive),inactive,inactive,inactive,–,–,–,–,–,–
CCc1nc(C(N)=O)c(Nc2ccc(N3CCC(N4CCN(C)CC4)CC3)c(OC)c2)nc1NC1CCOCC1,-44.7% (inactive),inactive,inactive,–,2.63 µM (active),3.32 µM (active),2.63 µM (active),5.9 µM (active),0.059 µM (active),1.48 µM (active),–,–,–
Cc1cc2c(F)c(Oc3ncnn4cc(OCC(C)OC(=O)C(C)N)c(C)c34)ccc2[nH]1 (stereo not drawn),-1.79% (inactive),inactive,inactive,–,–,–,–,11.8 µM (active),11.8 µM (active),–,–,–,–
Clc1ccc(C2(c3ccc(-c4cn[nH]c4)cc3)CCNCC2)cc1,-10.3% (inactive) and 1.79% (inactive),inactive,inactive,–,18.6 µM (active),20.9 µM (active),18.6 µM (active),18.6 µM (active),4.17 µM (active),5.25 µM (active),–,–,–
Cc1ccccc1-n1c(Cn2nc(-c3cccc(O)c3)c3c(N)ncnc32)nc2cccc(C)c2c1=O,21.6% (inactive) and 16.7% (inactive),inactive,inactive,105% (inactive),–,inactive,14.8 µM (active),–,–,14.8 µM (active),–,–,–
Cc1cncc2cccc(S(=O)(=O)N3CCCN(C(=O)CN)C[C@@H]3C)c12,-16.4% (inactive) and -8.59% (inactive),inactive,inactive,91.2% (inactive),4.17 µM (active),–,–,–,–,–,–,–,–
CC(=O)O[C@]1(C(C)=O)CC[C@H]2[C@@H]3C[C@H](C)C4=CC(=O)CC[C@]4(C)[C@H]3CC[C@@]21C,-7.53% (inactive) and -21% (inactive),inactive,inactive,–,10.5 µM (active),9.34 µM (active),9.34 µM (active),14.8 µM (active),18.6 µM (active),8.33 µM (active),–,–,–
COc1cc(N2CCC(N3CCN(C)CC3)CC2)ccc1Nc1ncc(Cl)c(Nc2ccccc2P(C)(C)=O)n1,–,inactive,inactive,–,0.742 µM (active),–,–,0.742 µM (active),0.0186 µM (active),0.934 µM (active),3.01 µM (active),–,–
CCCCN(CCCC)C(=O)CN1C[C@H](c2ccc3c(c2)OCO3)[C@@H](C(=O)O)[C@@H]1c1ccc(OC)cc1,-2.39% (inactive) and -6.46% (inactive),inactive,inactive,–,inactive,inactive,inactive,inactive,inactive,inactive,–,–,–
Cc1nc(-c2cccnc2)sc1C(=O)Nc1ccccc1-c1cn2c(CN3CCOCC3)csc2n1,17.9% (inactive),inactive,inactive,–,inactive,inactive,inactive,inactive,inactive,inactive,–,–,–
CC(C)(O)c1cc2nc(-c3cnc(N)nc3)nc(N3CCOCC3)c2s1,18.8% (inactive),inactive,inactive,–,0.332 µM (active),–,–,1.32 µM (active),1.32 µM (active),1.86 µM (active),–,–,–
CNC(=O)c1cc(Oc2ccc(NC(=O)Nc3ccc(Cl)c(C(F)(F)F)c3)c(F)c2)ccn1,8.41% (inactive),inactive,inactive,–,–,–,9.34 µM (active),2.63 µM (active),0.59 µM (active),10.5 µM (active),–,–,–
C[C@@H]1CCN(C(=O)N2CCCC2)C[C@@H]1N(C)c1ncnc2[nH]ccc12,-10.7% (inactive),inactive,inactive,–,0.934 µM (active),–,–,inactive,–,16.6 µM (active),–,–,–
CN(NC(=O)CC(=O)NN(C)C(=S)c1ccccc1)C(=S)c1ccccc1,–,inactive,inactive,–,0.059 µM (active),0.0417 µM (active),0.0372 µM (active),0.0525 µM (active),–,0.0148 µM (active),0.861 µM (active),–,–
CC1=C(C(=O)Nc2cc3cn[nH]c3cc2F)C(c2ccc(Cl)cc2F)N=C(c2ccnc(Cl)c2)N1 (stereo not drawn),-24.2% (inactive) and 5.36% (inactive),inactive,inactive,–,–,–,–,–,5.9 µM (active),–,–,–,–

Compound,activation [1],Potency [2],Potency [3],viability [4],Potency [5],Potency [6],Potency [7],Potency [8],Potency [9],Potency [10],Potency [1],"activity change, negative = inhibition [2]","activity change, negative = inhibition [3]"
CCN1CCC(n2cc(CNc3cc(Cl)c4ncc(C#N)c(Nc5ccc(F)c(Cl)c5)c4c3)nn2)CC1,–,inactive,inactive,–,inactive,–,–,16.6 µM (active),20.9 µM (active),–,16.9 µM (active),–,–
Cc1ccc(-c2ccc3c(ccc4sc5c(c43)NC[C@@H](C)NC5=O)n2)cn1,8.04% (inactive),inactive,inactive,–,–,26.3 µM (active),26.3 µM (active),18.6 µM (active),20.9 µM (active),26.3 µM (active),–,–,–
CC1(C)CN(C(=O)c2ccc(-c3cccc4nc(NC(=O)C5CC5)nn34)cc2)C1,5% (inactive),inactive,inactive,–,–,–,–,inactive,–,18.6 µM (active),–,–,–
O=c1[nH]c([C@@H]2CCCN2)nc2c1oc1ccc(Cl)cc12,-1% (inactive),inactive,inactive,–,–,–,–,–,13.2 µM (active),–,–,–,–
O=C(NCCCNC(=O)c1ccc[nH]c1=O)c1cc(-c2ccccc2)on1,-2.33% (inactive),inactive,inactive,–,–,–,–,–,8.33 µM (active),–,–,–,–
Cc1ccc(Nc2nccc(N(C)c3ccc4c(C)n(C)nc4c3)n2)cc1S(N)(=O)=O,13% (inactive) and -7.12% (inactive) and -16.1% (inactive),inactive,inactive,–,–,–,18.6 µM (active),16.6 µM (active),5.25 µM (active),6.61 µM (active),–,–,–
Cc1cccc(Nc2nc(-c3ccncc3)cs2)c1,11.1% (inactive) and -1.43% (inactive),inactive,inactive,–,inactive,–,–,inactive,–,–,–,–,–
CC(C)(C)Cn1c(N)nc2ccc(-c3[nH]c(C(C)(C)C)nc3-c3ccc(F)cc3)nc21,-1.62% (inactive),inactive,inactive,–,inactive,–,–,–,18.6 µM (active),23.5 µM (active),–,–,–
Cc1cc(Nc2cc(N3CCN(C)CC3)nc(Sc3ccc(NC(=O)C4CC4)cc3)n2)n[nH]1,60.2% (inactive),inactive,inactive,–,4.68 µM (active),0.934 µM (active),0.662 µM (active),0.662 µM (active),0.132 µM (active),0.235 µM (active),–,–,–
CCN(CCCOc1ccc2c(Nc3cc(CC(=O)Nc4cccc(F)c4)[nH]n3)ncnc2c1)CCOP(=O)(O)O,15.2% (inactive),inactive,inactive,–,inactive,–,–,0.468 µM (active),0.372 µM (active),–,–,–,–
Nc1cccc(S(=O)(=O)N2CCCN(S(=O)(=O)c3ccc4c(c3)OCCO4)CC2)c1,17.7% (inactive),inactive,inactive,–,–,inactive,–,inactive,inactive,–,–,–,–
Cc1cnc(CNC(=O)c2c(=O)c3ccc(N4CCCN(C)CC4)nc3n3c2sc2ccccc23)cn1,18.9% (inactive) and -1.79% (inactive),–,–,–,–,–,–,–,1.08 µM (active),–,–,8.69% [at 11.2 µM] (inactive),2.3% [at 11.2 µM] (inactive)
CC(C)(C)c1cc(NC(=O)Nc2ccc(-c3cn4c(n3)sc3cc(OCCN5CCOCC5)ccc34)cc2)no1,10.5% (inactive) and 25% (inactive),inactive,inactive,–,inactive,14.8 µM (active),4.68 µM (active),4.68 µM (active),0.003 µM (active),–,–,–,–
CC(C)(C)Sc1c(CC(C)(C)C(=O)O)n(Cc2ccc(Cl)cc2)c2ccc(OCc3ccc4ccccc4n3)cc12,0% (inactive),inactive,inactive,–,–,–,–,–,26.3 µM (active),26.3 µM (active),–,–,–
CNC(=O)c1ccc(C)c(-n2c(C)cc(OCc3ccc(F)cc3F)c(Br)c2=O)c1,30.3% (inactive) and -12.5% (inactive),inactive,inactive,–,inactive,inactive,–,inactive,–,–,–,–,–
CCCS(=O)(=O)Nc1ccc(F)c(C(=O)c2c[nH]c3ncc(-c4ccc(Cl)cc4)cc23)c1F,15.9% (inactive) and 18.8% (inactive),inactive,inactive,–,–,inactive,–,inactive,33.2 µM (active),14.8 µM (active),–,–,–
CN1CCN(C(=O)c2ccc3cc(CCNc4ncnc5ccc(C#N)cc45)ccc3c2)CC1,-12.3% (inactive),inactive,inactive,–,–,–,–,–,7.42 µM (active),–,–,–,–
CC(=O)c1c(C)c2cnc(Nc3ccc(N4CCNCC4)cn3)nc2n(C2CCCC2)c1=O,46.5% (inactive) and -19.6% (inactive),–,–,–,13.2 µM (active),14.8 µM (active),16.6 µM (active),20.9 µM (active),6.61 µM (active),–,–,10.9% [at 5.59 µM] (inactive),-7.36% [at 5.59 µM] (inactive)
CCS(=O)(=O)c1cccc(-c2cc(C(=O)NC3CCN(C)CC3)c(C)c3[nH]c4ncc(C)cc4c23)c1,–,inactive,inactive,–,0.934 µM (active),2.63 µM (active),3.72 µM (active),1.48 µM (active),0.0934 µM (active),0.235 µM (active),12.2 µM (active) and 5.88 µM (active),–,–
